{"source": "PubChem BioAssay (NCATS)", "note": "Records with an inconclusive call do not appear. Activity calls are given as the source filed them. Calls come from the whole dose curve; as a rule, active = well fitted activation curve with a large enough effect; inconclusive = small, poorly fitted or top-dose-only effect; inactive = no such curve, though single readings can be large or run the other way. Potency is the fitted concentration of half-maximal effect."}
{"molecular_target": "Cellular tumor antigen p53 (Homo sapiens) (UniProt P04637)", "sequence (P04637 whole entry, looked up)": "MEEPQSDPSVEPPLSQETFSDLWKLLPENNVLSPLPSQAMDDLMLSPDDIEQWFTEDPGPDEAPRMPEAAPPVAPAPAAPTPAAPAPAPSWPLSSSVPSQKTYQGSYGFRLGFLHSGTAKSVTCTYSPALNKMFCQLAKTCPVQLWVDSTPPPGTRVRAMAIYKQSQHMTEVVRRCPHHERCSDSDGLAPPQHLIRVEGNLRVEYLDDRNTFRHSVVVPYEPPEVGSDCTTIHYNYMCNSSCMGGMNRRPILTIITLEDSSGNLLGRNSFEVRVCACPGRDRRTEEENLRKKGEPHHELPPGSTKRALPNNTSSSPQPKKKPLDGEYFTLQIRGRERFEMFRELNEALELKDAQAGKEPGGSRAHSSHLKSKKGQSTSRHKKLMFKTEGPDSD", "experiment": "Primary qHTS for small molecule compounds that upregulate eGFP-tagged delta133p53alpha (in N-terminal) cells. (AID 2060322); note: nearly all actives have a fitted effect of over 75% in size;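 for activation: cells pre-induced with doxycycline then dosed without doxycycline; series mostly up to about 56 µM; 0% = DMSO vehicle and 100% = reference activator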", "conditions": "NCI-H358 eGFP-delta133p53alpha fluorescence, 24 h; activation: stronger effect = higher value", "outline": "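NCI-H358 cells pre-induced 24 h with 10 ng/ml doxycycline for eGFP-delta133p53alpha, plated dox-free and exposed 24 h at 37C to titrated compounds. Fixed, Hoechst-stained; gated GFP peak intensity by laser scanning cytometry, normalized to DMSO (0%) and 57.5 uM 5-azacytidine (100%).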"}
{"compound": "O=C(OCC1(COC(=O)c2cccnc2)CCCC(COC(=O)c2cccnc2)(COC(=O)c2cccnc2)C1O)c1cccnc1", "activation": "-11.7% (inactive)"}
{"compound": "O=C(O)c1cn(C2CC2)c2cc(Cl)c(F)cc2c1=O", "activation": "11.9% (inactive)"}
{"compound": "CC(C)(C)c1nnc(NS(=O)(=O)c2ccc(N)cc2)s1", "activation": "-16.7% (inactive)"}
{"compound": "Cc1cc2c(cc1S(N)(=O)=O)S(=O)(=O)CCC2", "activation": "-27.6% (inactive)"}
{"compound": "Nc1nc(F)nc2c1ncn2[C@@H]1O[C@H](COP(=O)(O)O)[C@@H](O)[C@H]1O", "activation": "-4.99% (inactive)"}
{"compound": "CCNC(=O)Nc1ccc(-c2nc3c(c(N4CCOC[C@H]4C)n2)CCN(C2COC2)C3)cc1", "activation": "5.73% (inactive)"}
{"compound": "COc1cc(C=CC(=O)O)ccc1O", "activation": "-12.5% (inactive)"}
{"compound": "CCOC(=O)c1cccc(N)c1", "activation": "-1.67% (inactive)"}
{"compound": "O=C(O)c1ccccc1OP(=O)(O)O", "activation": "-6.21% (inactive)"}
{"compound": "CC(C)=CCC/C(C)=C/CC/C(C)=C/C(=O)OCC(=O)[C@@]1(O)CC[C@H]2[C@@H]3CCC4=CC(=O)C=C[C@]4(C)[C@H]3[C@@H](O)C[C@@]21C", "activation": "-21.8% (inactive)"}
{"compound": "O=C1c2cccc(O)c2C(=O)c2c(O)cccc21", "activation": "-22.6% (inactive)"}
{"compound": "CO[C@H]1C=CO[C@@]2(C)Oc3c(C)c(O)c4c(O)c(c(C=NN5CCN(C)CC5)c(O)c4c3C2=O)NC(=O)C(C)=CC=C[C@H](C)[C@H](O)[C@@H](C)[C@@H](O)[C@@H](C)[C@H](OC(C)=O)[C@H]1C", "activation": "3.33% (inactive)"}
{"compound": "CN[C@@H]1[C@@H](O)[C@@H](O[C@@H]2[C@@H](O)[C@H](O[C@H]3O[C@H](CN)[C@@H](O)[C@H](O)[C@@H]3O)[C@@H](N)C[C@@H]2NC(=O)[C@@H](O)CN)OC[C@]1(C)O", "activation": "-2.48% (inactive)"}
{"compound": "CCC(C=C[C@@H]1OC(=O)C=C[C@H]1C)=C[C@H](C)CC=CC(C)=C[C@@H](C)C(=O)[C@@H](C)[C@H](O)[C@@H](C)CC(C)=CC(=O)O", "Potency": "287 nM (active)"}
{"compound": "C[C@]1(Cn2ccnn2)[C@H](C(=O)O)N2C(=O)C[C@H]2S1(=O)=O", "activation": "-22.6% (inactive)"}
{"compound": "c1ccc(CCNc2nc(-c3ccccc3)cs2)cc1", "activation": "20.1% (inactive)"}
{"compound": "CC1(C)C(=O)CCC2(C)C1C(O)C=C1COC(=O)C12O", "note": "(stereo not drawn)", "activation": "25.2% (inactive)"}
{"compound": "CC(=O)N[C@@H]1[C@H](O[C@@H]2c3ccc(c(Cl)c3)Oc3cc4cc(c3O[C@H]3O[C@H](CO)[C@@H](O)[C@H](O)[C@H]3NC(=O)CCCCCCCC(C)C)Oc3ccc(cc3Cl)C[C@H]3NC(=O)[C@H](N)c5ccc(O)c(c5)Oc5cc(O)cc(c5)[C@H](NC3=O)C(=O)N[C@H]4C(=O)N[C@H]3C(=O)N[C@@H]2C(=O)N[C@@H](C(=O)O)c2cc(O)cc(O[C@H]4O[C@H](CO)[C@@H](O)[C@H](O)[C@H]4O)c2-c2cc3ccc2O)O[C@H](CO)[C@@H](O)[C@@H]1O", "activation": "25.3% (inactive)"}
{"compound": "CC(=O)N[C@H]1[C@@H]([C@H](O)[C@H](O)CO)OC(C(=O)O)=C[C@@H]1N=C(N)N", "activation": "-10.7% (inactive)"}
{"compound": "CCCCc1nc(Cl)c(CO)n1Cc1ccc(-c2ccccc2-c2nn[nH]n2)cc1", "activation": "-19.2% (inactive)"}
{"compound": "CC(C)OP(=O)(CP(=O)(OC(C)C)OC(C)C)OC(C)C", "activation": "-4.18% (inactive)"}
{"compound": "COc1ccnc2[nH]cc(C(=O)C(=O)N3CCN(C(=O)c4ccccc4)C[C@@H]3C)c12", "activation": "3.59% (inactive)"}
{"compound": "Nc1nnnn1-c1ccccc1", "activation": "29.9% (inactive)"}
{"compound": "CCC(C)(CN(C)C)OC(=O)c1ccccc1", "note": "(stereo not drawn)", "activation": "-10.9% (inactive)"}
{"compound": "Nc1ccc(C(=O)NCC(=O)O)cc1", "activation": "-8.47% (inactive)"}
{"compound": "Nc1nc(N)c(-c2ccccc2)s1", "activation": "-14.1% (inactive)"}
{"compound": "CCCCC1=NC2(CCCC2)C(=O)N1Cc1ccc(-c2ccccc2-c2nn[nH]n2)cc1", "activation": "6.69% (inactive)"}
{"compound": "CCC(=O)c1c(O)cc(O)cc1O", "activation": "-1.67% (inactive)"}
{"compound": "CC(C)[C@@H]1CC[C@@H](C)CC1=O", "activation": "16.4% (inactive)"}
{"compound": "O=C(CO)[C@@H](O)[C@H](O)[C@@H](O)CO", "activation": "-15.9% (inactive)"}
{"compound": "O=C(O)Cc1ccc(-c2ccccc2)cc1", "activation": "-6.21% (inactive)"}
{"compound": "C[C@H]1C[C@H]2[C@@H]3CCC4=CC(=O)C=C[C@]4(C)[C@@H]3C(=O)C[C@]2(C)[C@@]1(O)C(=O)CO", "activation": "-19.3% (inactive)"}
{"compound": "Cc1c(C(=O)O)c(O)cc2c1C(=O)c1c(O)c([C@@H]3O[C@H](CO)[C@@H](O)[C@H](O)[C@H]3O)c(O)c(O)c1C2=O", "activation": "-4.18% (inactive)"}
